The record followed here is PubChem BioAssay (NCI).

Among the test systems are RPMI-8226 leukemia; OVCAR-8 ovarian; OVCAR-5 ovarian; OVCAR-4 ovarian; SK-OV-3 ovarian; IGROV1 ovarian; OVCAR-3 ovarian; HS 578T breast; NCI/ADR-RES ovarian.
Holding throughout (assay): NCI-60 one-dose screen, 48 h (100 = growth as untreated, 0 = no growth, -100 = all killed)
Holding throughout (conditions): 10 µM

Each structure is given as a SMILES string. Compounds without any hit were thinned out: in the full panel of roughly 83,000, 20% have a hit.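 Each cell line was grown in a 96-well plate and treated with one concentration of compound for 48 hours. Values below 10 were considered active.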 Values without a mark were called inactive. Active and inactive are the calls of the source.

With `CC(=O)NCC1=C(C)C=C2C(=O)[C@](C)(O)C3(CC3)C(C)=C21`, the growth in the experiment on RPMI-8226 leukemia is 82.7%; in the experiment with OVCAR-8 ovarian, -63.6% (active); in the experiment on OVCAR-5 ovarian, -28.8% (active); in the experiment on OVCAR-4 ovarian, -53% (active); in the experiment with SK-OV-3 ovarian it was -58.5% (active); in the experiment with IGROV1 ovarian it was -39.3% (active). Further, the growth in the experiment with OVCAR-3 ovarian was -19.9% (active); in the experiment on HS 578T breast it was -37.4% (active); in the experiment on NCI/ADR-RES ovarian, -46.1% (active).

Take `O=C(Cn1cc(CSc2nnc3oc4ccccc4n23)nn1)Nc1cccc(Cl)c1`: the growth in the experiment on RPMI-8226 leukemia was 48.5%; in the experiment with OVCAR-8 ovarian it was 74.9%; in the experiment on OVCAR-5 ovarian, 87.8%; in the experiment on OVCAR-4 ovarian it was 63.4%; in the experiment on SK-OV-3 ovarian, 54.3%; in the experiment with IGROV1 ovarian, 78.7%. Also, the growth was 78.5% with OVCAR-3 ovarian, 66.6% with HS 578T breast and 53.4% with NCI/ADR-RES ovarian.

Consider `COc1ccc2[nH]c(=O)c(CSc3nccc(-c4ccc(Cl)cc4)n3)cc2c1`, for which the growth in the experiment with RPMI-8226 leukemia is 17.6%; with OVCAR-8 ovarian, -10.4% (active); in the experiment on OVCAR-5 ovarian it was 50.9%; in the experiment with OVCAR-4 ovarian, 36.3%; in the experiment on SK-OV-3 ovarian, 42.1%; in the experiment on IGROV1 ovarian, 60.9%. Besides, the growth in the experiment on OVCAR-3 ovarian was 44.8%; in the experiment with HS 578T breast, 37.2%; with NCI/ADR-RES ovarian, 12.2%.

For `O=c1oc2ccc(-c3ccc(F)cc3F)cc2c(=O)n1-c1ccc(F)c(Cl)c1`, the growth was -31% (active) with RPMI-8226 leukemia; 3.87% (active) with OVCAR-8 ovarian; -5.91% (active) with OVCAR-5 ovarian; 10.5% with OVCAR-4 ovarian; -9.67% (active) in the experiment with SK-OV-3 ovarian; 13% in the experiment on IGROV1 ovarian. Also, the growth is 3.83% (active) in the experiment on OVCAR-3 ovarian, -0.875% (active) in the experiment on HS 578T breast and -15.2% (active) in the experiment with NCI/ADR-RES ovarian.

Turning to `S=c1nc(-c2ccccc2)cc(-c2cc3ccccc3nc2Cl)[nH]1`, the growth with RPMI-8226 leukemia was 76.3%; in the experiment on OVCAR-8 ovarian, 76.1%; in the experiment on OVCAR-5 ovarian, 110%; in the experiment with OVCAR-4 ovarian, 91.7%; in the experiment on SK-OV-3 ovarian it was 75%; in the experiment with IGROV1 ovarian, 82.8%. Moreover, the growth in the experiment with OVCAR-3 ovarian was 76.7%; with HS 578T breast, 57.6%; with NCI/ADR-RES ovarian it was 49.1%.

As to `COc1cccc(-c2ccc(/C=N/NC(=O)c3[nH]c4ccc(Br)cc4c3-c3ccccc3)o2)c1`, the growth in the experiment with RPMI-8226 leukemia was 1.18% (active); in the experiment on OVCAR-8 ovarian, -16% (active); in the experiment with OVCAR-5 ovarian it was 12.3%; in the experiment on OVCAR-4 ovarian it was 37.3%; with SK-OV-3 ovarian, 34.2%; with IGROV1 ovarian it was 32.6%. The figures for the growth in the experiment on OVCAR-3 ovarian, in the experiment with HS 578T breast and in the experiment with NCI/ADR-RES ovarian were 8.31% (active), -1.37% (active) and -35% (active), respectively.

For `COc1ccc(-c2ccc(/C=N/NC(=O)c3[nH]c4ccc(Br)cc4c3-c3ccccc3)s2)cc1`, the growth is 57.7% in the experiment on RPMI-8226 leukemia; 51.9% with OVCAR-8 ovarian; 12.8% with OVCAR-5 ovarian; 79.6% with OVCAR-4 ovarian; 117% in the experiment on SK-OV-3 ovarian; 110% with IGROV1 ovarian. Also, the results for the growth in the experiment with OVCAR-3 ovarian, in the experiment with HS 578T breast and in the experiment on NCI/ADR-RES ovarian were 97.5%, 54% and 59.9%, respectively.

In the case of `COc1ccc(-c2nc(S(=O)(=O)c3ccc(C)cc3)c(S(C)(=O)=O)o2)cc1`, the growth with RPMI-8226 leukemia is -40.3% (active); in the experiment with OVCAR-8 ovarian, -77.5% (active); with OVCAR-5 ovarian, -88% (active); in the experiment with OVCAR-4 ovarian, -90.2% (active); in the experiment on SK-OV-3 ovarian, 83.6%; in the experiment on IGROV1 ovarian, -24% (active). Also, the figures for the growth in the experiment with OVCAR-3 ovarian, in the experiment on HS 578T breast and with NCI/ADR-RES ovarian were -92.4% (active), 8.31% (active) and -62.4% (active), respectively.

With `O=C(NCCCCC(c1ccc(F)cc1)c1ccc(F)cc1)NCCCc1cccnc1`, the growth with RPMI-8226 leukemia was -42.1% (active); with OVCAR-8 ovarian it was 11.4%; with OVCAR-5 ovarian, 27.9%; with OVCAR-4 ovarian it was 20.6%; in the experiment on SK-OV-3 ovarian it was 23.6%; in the experiment on IGROV1 ovarian, 31.6%. The growth with OVCAR-3 ovarian was 26.5%; in the experiment with HS 578T breast, 56.4%; in the experiment with NCI/ADR-RES ovarian it was 12.9%.

In the case of `Brc1ccc(/C=N/Nc2ncnc3sc4c(c23)CCN(Cc2ccccc2)C4)cc1`, the growth was 48.5% with RPMI-8226 leukemia; 3.8% (active) in the experiment with OVCAR-8 ovarian; 99.9% with OVCAR-5 ovarian; 43.7% with OVCAR-4 ovarian; 107% in the experiment with SK-OV-3 ovarian; 94.6% with IGROV1 ovarian. In addition, the values for the growth in the experiment on OVCAR-3 ovarian, in the experiment with HS 578T breast and in the experiment on NCI/ADR-RES ovarian were 33%, 48.3% and 68.8%, respectively.

`Cc1ccc(NC(=O)NCn2c(=O)[nH]c3ccccc3c2=O)cc1`: the growth in the experiment with RPMI-8226 leukemia was 92.7%; in the experiment with OVCAR-8 ovarian it was 39.9%; in the experiment on OVCAR-5 ovarian, 94.2%; with OVCAR-4 ovarian it was 50.8%; in the experiment with SK-OV-3 ovarian it was 57.8%; with IGROV1 ovarian, 76.6%. Besides, the growth in the experiment on OVCAR-3 ovarian was 87.6%; in the experiment with HS 578T breast, 55.3%; in the experiment with NCI/ADR-RES ovarian, 70.7%.

Regarding `COc1ccc(C(C)=C(c2ccc(OCCCN(C)C)cc2)c2ccc(OCCCN(C)C)cc2)cc1`, the growth in the experiment on RPMI-8226 leukemia is -66% (active); in the experiment with OVCAR-8 ovarian it was -92.6% (active); in the experiment with OVCAR-5 ovarian it was -100% (active); in the experiment on OVCAR-4 ovarian, -94.6% (active); with SK-OV-3 ovarian it was -99.5% (active); in the experiment on IGROV1 ovarian it was -91.1% (active). Further, the growth in the experiment with OVCAR-3 ovarian was -81.3% (active); with HS 578T breast, -68.2% (active); with NCI/ADR-RES ovarian it was -96.6% (active).

In the case of `CC(C)NC(=O)c1cc(-c2ccc(NC(=O)Nc3ccc(N4CCN(C)CC4)c(C(F)(F)F)c3)cc2)nc2cccnc12`, the growth in the experiment on RPMI-8226 leukemia was -37.5% (active); in the experiment with OVCAR-8 ovarian it was -81.4% (active); with OVCAR-5 ovarian, -99.5% (active); in the experiment on OVCAR-4 ovarian, -87.8% (active); in the experiment with SK-OV-3 ovarian it was -93.1% (active); in the experiment on IGROV1 ovarian it was -86.9% (active). The growth with OVCAR-3 ovarian is -84.9% (active); in the experiment with HS 578T breast, -42.1% (active).

In the case of `Cc1ccc(-c2nc3ccc(C(=O)N=Nc4c(O)[nH]c5ccc(Br)cc45)cc3[nH]2)cc1`, the growth in the experiment on RPMI-8226 leukemia is 49.6%; in the experiment with OVCAR-8 ovarian, 39.9%; with OVCAR-5 ovarian, 62.8%; in the experiment with OVCAR-4 ovarian, 45.7%; in the experiment on SK-OV-3 ovarian, 96.1%; in the experiment on IGROV1 ovarian, 87.4%. For the same molecule, the growth with OVCAR-3 ovarian is 49.4%; with HS 578T breast, 94.1%; in the experiment with NCI/ADR-RES ovarian, 99.7%.
